Screening results: PubChem, National Center for Advancing Translational Sciences (NCATS)
An excerpt weighted towards active compounds, which were near 10% of everything screened.
Six1-Eya2 inh = Six1/Eya2 interaction inhibition; AlphaScreen GST-Six1/His-Eya2 binding, biochemical; active compounds read low; AID 651725; hit rate 0.56% among 360,000; activity change, % (concentration not given with the values); Q15475+O00167; in the data active = activity change below about -65%; inconclusive = mostly about -30% to -63%
Target sequence (O00167 whole entry, looked up): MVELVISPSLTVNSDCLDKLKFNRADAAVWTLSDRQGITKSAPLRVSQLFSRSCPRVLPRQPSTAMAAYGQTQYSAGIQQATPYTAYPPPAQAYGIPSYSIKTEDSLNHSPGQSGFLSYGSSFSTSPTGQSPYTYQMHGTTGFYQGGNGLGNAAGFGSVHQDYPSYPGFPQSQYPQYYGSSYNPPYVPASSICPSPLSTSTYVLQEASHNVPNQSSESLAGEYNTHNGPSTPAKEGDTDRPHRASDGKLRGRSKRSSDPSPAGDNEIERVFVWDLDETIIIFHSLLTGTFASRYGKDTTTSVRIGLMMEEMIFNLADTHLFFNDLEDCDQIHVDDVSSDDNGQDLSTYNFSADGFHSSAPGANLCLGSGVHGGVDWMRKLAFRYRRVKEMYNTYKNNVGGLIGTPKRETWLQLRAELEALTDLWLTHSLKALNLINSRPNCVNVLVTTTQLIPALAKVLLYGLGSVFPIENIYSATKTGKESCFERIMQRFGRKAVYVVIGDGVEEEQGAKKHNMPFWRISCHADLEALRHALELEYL
Target sequence (Q15475 whole entry, looked up): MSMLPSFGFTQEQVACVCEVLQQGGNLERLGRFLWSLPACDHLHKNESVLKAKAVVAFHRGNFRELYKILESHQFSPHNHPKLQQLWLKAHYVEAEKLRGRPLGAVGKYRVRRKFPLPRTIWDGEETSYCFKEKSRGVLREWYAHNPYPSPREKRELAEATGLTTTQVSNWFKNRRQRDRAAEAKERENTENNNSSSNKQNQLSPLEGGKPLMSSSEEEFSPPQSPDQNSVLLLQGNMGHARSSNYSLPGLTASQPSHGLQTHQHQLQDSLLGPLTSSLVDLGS
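Six1/Eya2 binding was read as AlphaScreen signal after compounds were pinned into GST-Six1 plus His-tagged Eya2 (5X stock 250/500 nM) in pH 8.0 Tris/NaCl/TCEP buffer, beads added, then incubated 1 h, 37 C, dark.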
G9a inh = inhibitors of human histone lysine methyltransferase G9a; Q96KQ7; G9a H3K9 monomethylation, AlphaScreen, 2 h; Potency, µM (titrated, usually from 102 µM), most hits filed as inhibitors; hit rate 8.8% among 350,000; also: nearly all actives have a fitted effect of over 75% in size
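Using a bead-based AlphaScreen, monomethylated H3K9 product from 2 h room-temperature reactions (G9a 20 nM, peptide 500 nM, SAM 20 uM) was detected with 0.5 ug/mL rabbit anti-H3K9me1 antibody.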
BAZ2B inh = inhibitors of human BAZ2B bromodomain; Q9UIF8; AlphaScreen BAZ2B-H3K14Ac peptide displacement; Potency, µM (series often up to 114 µM), most hits filed as inhibitors; hit rate 4.4% among 360,000; also: nearly all actives have a fitted effect of over 60% in size
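In this displacement format the biotinylated H3(5-23) peptide acetylated at Lys14 serves as ligand at 50 nM, with BAZ2B at 50 nM in PBS pH 7.4 containing 0.01% Tween-20. Donor and acceptor beads are 10 ug/mL final.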
JMJD2A Tudor inh = blocks the human JMJD2A Tudor domain. hit rate 4.4% among 390,000. AID 504339. AlphaScreen JMJD2A-Tudor / H3K4me3 peptide binding. Potency, µM (highest dose often 114 µM), usual class: inhibitors; also: nearly all actives have a fitted effect of over 50% in size
HP1b binding inh = inhibitors of HP1-beta chromodomain binding to methylated histone tails. AlphaScreen HP1-beta / biotin-H3K9me3 peptide binding. Potency, µM (series often up to 114 µM), usual class: inhibitors. hit rate 0.56% among 390,000. AID 540317; also: nearly all actives have a fitted effect of over 70% in size
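Compound inhibition of the preformed complex between 50 nM HP1-beta and 50 nM biotinylated H3K9me3 peptide was read by AlphaScreen. Buffer was PBS pH 7.4 with 0.01% Tween-20. Incubations ran 30 min at room temperature, with 10 ug/mL donor/acceptor beads.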
CtBP-E1A blk = CtBP/E1A binding inhibition; AlphaScreen GST-E1A/His-CtBP binding, 1536-well; active compounds read low; hit rate 0.49% among 340,000; activity change, % (concentration not given with the values); in the data active = activity change below about -65%; inconclusive = mostly about -30% to -63%
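AlphaScreen with 125 nM GST-E1A and 125 nM His-CtBP (5X stocks) in Tris pH 8.0, 300 mM NaCl, BSA, Tween 20, TCEP. Compounds preincubated 2 h at 37 deg C, then glutathione donor/nickel acceptor beads added for 1 h at 37 deg C in dark.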
Large screens that a line does not name were inactive. Unless noted, calls follow the shape of the dose curve; as a rule, active = well fitted inhibition curve with a large enough effect; inconclusive = small, poorly fitted or top-dose-only effect; inactive = no such curve, though single readings can be large or run the other way.

O=C(Nc1ccc2[nH]c(=S)sc2c1)c1ccccc1	G9a inh 5.62µM
COc1ccc(NC2CCCN(C(=O)CCc3cccc(Cl)c3)C2)cc1 (stereo not drawn)	G9a inh inconclusive, BAZ2B inh 35µM, JMJD2A Tudor inh inconclusive, HP1b binding inh inconclusive
C=CCOc1ccc(/C=C2\SC(=S)N(NS(=O)(=O)c3ccc(C)cc3)C2=O)cc1	BAZ2B inh 39.8µM, JMJD2A Tudor inh 50.1µM, HP1b binding inh inconclusive
CNC(=S)NNC(=O)c1cn(C)nc1C	G9a inh 40µM, CtBP-E1A blk inconclusive
CN1C(=S)N(c2ccccc2)C(=O)/C1=C/c1ccco1	G9a inh 10µM
COc1ccc(-c2nnc(SCC(=O)Oc3c(C)cccc3C)o2)cc1OC	G9a inh inconclusive (no result: Six1-Eya2 inh, CtBP-E1A blk)
Cc1nn(-c2ccccc2)c2c1C(c1cccnc1)N1C=C(S(=O)(=O)N3CCCCC3)C=CC1=N2 (stereo not drawn)	G9a inh 79.4µM, JMJD2A Tudor inh inconclusive
CCOc1ccccc1NC(=O)CCc1c(C)nc2c3cccnc3nn2c1C	none (no result: Six1-Eya2 inh, CtBP-E1A blk)
COc1ccc(/C=C2\CN(Cc3ccccc3)C/C(=C\c3ccc(OC)cc3)C2=O)cc1	G9a inh 18µM, BAZ2B inh inconclusive, JMJD2A Tudor inh inconclusive, HP1b binding inh inconclusive
COc1ccc2nc(NC(=O)c3cc(=O)c4cc(C)cc(C)c4o3)sc2c1	none (no result: Six1-Eya2 inh, CtBP-E1A blk)
Clc1ccc(C2Nc3cccc4cccc(c34)N2)cc1Cl	BAZ2B inh inconclusive (no result: G9a inh, CtBP-E1A blk)
O=C(c1ccco1)N(Cc1ccccc1)Cc1ccccn1	G9a inh 79µM, BAZ2B inh inconclusive
CCN1CCC(N(Cc2ccc(F)cc2)C(=O)Nc2cccc(C(F)(F)F)c2)CC1	none (no result: Six1-Eya2 inh, CtBP-E1A blk)
COc1ccc(/C=C/c2n[nH]c(=O)c(C#N)c2C)cc1	G9a inh 44.7µM
COc1ccc(N2CCN(CC(O)COCCOc3ccc(Br)cc3)CC2)cc1 (stereo not drawn)	G9a inh 10µM, BAZ2B inh 45µM
C=CC[n+]1c(/C=C/c2ccc(OC(C)=O)c(OC)c2)ccc2ccccc21	G9a inh 79µM (no result: CtBP-E1A blk)
CC(C)c1nc2ccc(C(=O)Nc3ccccc3F)cc2o1	none (no result: Six1-Eya2 inh, CtBP-E1A blk)
COc1cccc(C(=O)NCc2ccc3c(c2)cc(C)n3C)c1	G9a inh 50µM, BAZ2B inh inconclusive, JMJD2A Tudor inh inconclusive
CC(C)(CO)[C@H](O)C(=O)NCCCO	none (no result: Six1-Eya2 inh, BAZ2B inh, JMJD2A Tudor inh, HP1b binding inh, CtBP-E1A blk)
C=CCn1c(SCc2csc(C)n2)nc2sc3c(c2c1=O)CCC(C)C3 (stereo not drawn)	none
CCOC(=O)N1CCC(NC(=O)c2ccc3c(c2)N(Cc2ccc(Cl)cc2)C(=O)c2ccccc2S3(=O)=O)CC1	none (no result: Six1-Eya2 inh, CtBP-E1A blk)
CC(C)(C)OC(=O)N1CCC(c2c(C(=O)NCc3ccco3)cnn2-c2ccccc2Cl)CC1	G9a inh inconclusive (no result: Six1-Eya2 inh, CtBP-E1A blk)
CCOc1ccc2nc(N(Cc3cccnc3)C(=O)c3ccco3)sc2c1	none (no result: Six1-Eya2 inh, CtBP-E1A blk)
OC(C#CCN1CCCCCC1)(c1ccccc1)c1cccnc1 (stereo not drawn)	G9a inh 18µM
CCOC(=O)c1[nH]c2ccccc2c1NC(C)=O	none
COc1ccc(N2CCN(C(=O)C(C)(C)Oc3ccc(Cl)cc3)CC2)cc1	Six1-Eya2 inh inconclusive, G9a inh 7.9µM, BAZ2B inh 40µM, JMJD2A Tudor inh 50µM, HP1b binding inh inconclusive, CtBP-E1A blk inconclusive
COc1cc(CNc2ccc3[nH]c(=O)[nH]c3c2)cc(Br)c1OCC(=O)NC(C)(C)C	BAZ2B inh 40µM, JMJD2A Tudor inh 56µM
Cc1ccc(N[S+](=O)([O-])c2cc3c(cc2CCc2ccccc2)NC(=O)CO3)cc1C	none (no result: Six1-Eya2 inh, G9a inh, BAZ2B inh, HP1b binding inh, CtBP-E1A blk)
O=C1C=C(N2CCCCC2)c2ccccc2C1=O	HP1b binding inh inconclusive (no result: G9a inh, BAZ2B inh)
CCOC(=O)C1CCN(CC(=O)Nc2cc(C)c3c(=O)oc4ccccc4c3n2)CC1	none (no result: Six1-Eya2 inh, CtBP-E1A blk)
CN(C)N1C(N)=C(C#N)C(c2ccc(Br)cc2)C2=C1CC(C)(C)CC2=O (stereo not drawn)	none
CCOC(=O)c1[nH]c(C)c(CCC(=O)Nc2cc(C)ccc2OC)c1C	none (no result: Six1-Eya2 inh, CtBP-E1A blk)
COc1ccc(OC)c(NC(=O)CCCc2nnc3n(C(C)C)c(=O)c4sccc4n23)c1	none (no result: Six1-Eya2 inh, CtBP-E1A blk)
C=CCn1c(SCC(=O)c2ccc(O)c(O)c2)nnc1-c1cccnc1	Six1-Eya2 inh inconclusive, BAZ2B inh 35µM, HP1b binding inh 25µM (no result: G9a inh)
O=C(CSc1nc2ncc(Cl)cc2[nH]1)c1c[nH]c2ccccc12	none (no result: G9a inh)
COc1cc(-c2ccno2)ccc1S(=O)(=O)N1CCN(c2ccccc2F)CC1	none (no result: Six1-Eya2 inh, CtBP-E1A blk)
O=c1oc2ccc(Cl)cc2nc1/C=C(\O)c1cccs1	G9a inh 3.16µM, BAZ2B inh 50.1µM, JMJD2A Tudor inh inconclusive
O=C(CCc1ccccn1)N1CCCC(Nc2ccc(F)cc2)C1 (stereo not drawn)	none (no result: G9a inh)
CC(C)(C)C(=O)NC(=S)Nc1ccccn1	none
O=C(c1ccccc1Br)N(Cc1ccco1)Cc1ccco1	BAZ2B inh inconclusive (no result: Six1-Eya2 inh, CtBP-E1A blk)
COc1ccc(NS(=O)(=O)c2ccc(OC)c3ccccc23)cn1	JMJD2A Tudor inh 79µM, HP1b binding inh inconclusive
C=CCn1c(SCC(=O)Nc2cccc(C)c2)nnc1-c1cnccn1	none (no result: BAZ2B inh)
COC(=O)c1ccccc1NC(=O)COC(=O)CSc1nnc(N)s1	G9a inh 28µM (no result: CtBP-E1A blk)
CC1CCCC(NC(=O)NC(=O)COC(=O)C2=NN(c3ccccc3)C(=O)CC2)C1C (stereo not drawn)	G9a inh 10µM
Cc1ccc(N=c2ssnc2Cl)cc1	G9a inh 1.6µM, BAZ2B inh 45µM, JMJD2A Tudor inh 32µM, HP1b binding inh 16µM
CCCCN(C)C(=O)c1nc2ccccn2c1CN1CCN(c2ccccn2)CC1	none (no result: G9a inh)
O=C1CC(c2ccc(Cl)c([N+](=O)[O-])c2)c2ccc3ccccc3c2N1 (stereo not drawn)	JMJD2A Tudor inh inconclusive
CN(C(=O)COC(=O)c1ccc(C#N)cc1)c1ccccc1	G9a inh 50µM
O=C(CSc1ccc(-c2ccco2)nn1)NCc1ccc(F)cc1	G9a inh 45µM
